pS6 MEF inh: inhibitors of mTORC1 signaling in Tsc2-/- p53-/- MEF cells; Tsc2-/- p53-/- MEF, phospho-rpS6 immunofluorescence/PI, 24 h; Potency, µM (highest dose often 38.3 µM), usual class: inhibitors; 0.78% of 44,000 active; further: nearly all actives have a fitted effect of over 50% in size
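Compounds act on Tsc2-/-, p53-/- fibroblasts carrying an empty vector for 24 h before fixation and dual staining for phospho-S6 and DNA (propidium iodide). Values are percentages of cells above a rapamycin-defined pS6/PI threshold.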
p53null 39C tox: selectivity test: cytotoxicity in p53 null cells, nonpermissive temperature. H1299 p53-null (neo) cells, 39C, ATPlite viability, 24 h. Potency, µM (series often up to 46.1 µM), usual class: cytotoxic. 0.97% of 55,000 active. AID 904; further: nearly all actives have a fitted effect of over 50% in size
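ATP-luminescence viability readout (ATPlite, 20 min RT) after 24 hr compound treatment at 39C of H1299-neo or H1299-p53A138V cells; titration up to 46 uM; normalized to DMSO and 100 uM tamoxifen; Hill-fit AC50.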
p53null 32C kill: p53 null cell cytotoxicity, permissive temperature; 0.62% of 55,000 active; H1299-neo p53 null cells, ATP luminescence, 24 h, 32C; AID 903; Potency, µM (highest dose often 46.1 µM), usual class: cytotoxic; further: nearly all actives have a fitted effect of over 55% in size
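AC50 values derive from Hill modelling of qHTS concentration-response data (up to 46 uM) in H1299-neo cells. Cells were treated 24 h at 32C following overnight attachment at 37C; viability was read as cellular ATP.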
S16 viability: cytotoxicity in S16 Pmp22-F2sN Schwann cells. S16 Pmp22-F2sN Schwann cells viability, CellTiter-Glo, 24 h. 0.48% of 43,000 active. Potency, µM (top dose mostly 57.5 µM), usual class: cytotoxic; further: nearly all actives have a fitted effect of over 65% in size
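Rat S16 Schwann reporter line, 24 h treatment with library compounds delivered at 23 nL per well. Cell viability by CellTiter-Glo luminescence.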
PMP22 txn: modulators of PMP22 gene transcription in S16 Schwann cells; Potency, µM (top dose mostly 57.5 µM), usual class: inhibitors; AID 1508649; 2% of 43,000 active; S16 Pmp22-F2sN Schwann cells (luciferase reporters placed in the Pmp22 gene), FLuc/NLuc coincidence luminescence, 24 h; active means clear falling dose curves in both reporters; inconclusive means both reporters move, but less clearly or upward; inactive means either reporter flat; the % is the NLuc reporter signal
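qHTS, 1536-well. Cells seeded, compounds added by pin tool, 24 h 37C. Nano-Glo reagent 1 (lysis/FLuc), 10 min RT, read; Stop&Glo, 10 min RT, read NLuc.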
OvCa metastasis: inhibitors of ovarian cancer cell adhesion and invasion in omental model | SKOV3ip1-GFP adhesion/invasion on 3D omental model, fluorescence | Potency, µM (top dose mostly 45.8 µM), usual class: inhibitors | 0.1% of 46,000 active; further: nearly all actives have a fitted effect of over 65% in size
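A 3D layer of primary human omental fibroblasts, mesothelial cells, fibronectin and collagen I, grown 48 hr, received SKOV3ip1-GFP cells in serum-free medium plus compounds at 0.36-46 umol/L. After 2 hr RT and 16 hr 37 C, fixed adherent GFP cells were counted; normalized to DMSO and tomatine.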
A number is an active result; n = inactive; u = inconclusive; x = no result given; [ ] = dose if it differs, or a comment. Only some compounds are listed: those with a hit (about 3.1% of all), similar ones and a draw of the others. Unless noted, the call rests on the fitted dose curve; in most records, active means well fitted curve in the direction sought with a large enough effect; inconclusive means small, poorly fitted or top-dose-only effect, or another doubt; inactive means no such curve, though single readings can be large; an effect the other way counts as inactive or inconclusive.

SMILES	pS6 MEF inh	p53null 39C tox	p53null 32C kill	S16 viability	PMP22 txn	OvCa metastasis
CC(C)NC[C@@H](C(=O)N1CCN(c2ncnc3c2[C@H](C)C[C@H]3O)CC1)c1ccc(Cl)cc1	x	x	x	x	x	n
COC(=O)c1ccc(COc2ccccc2/C=C(\C#N)C(=O)NC(C)C)cc1	x	n	n	x	x	x
CC[C@H](C=C[C@@H](C)[C@H]1CC[C@H]2[C@@H]3CC=C4C[C@@H](O)CC[C@]4(C)[C@@H]3CC[C@]12C)C(C)C	x	x	x	x	x	n
O=C1CCCC(=O)C1C(=O)c1ccc(C(F)(F)F)cc1[N+](=O)[O-]	x	x	x	x	x	n
COc1ccc(-c2nnc(SCc3cc(=O)c4cc(C)cc(C)c4[nH]3)n2C)cc1	u	n	n	u	14µM	n
COC(=O)c1c(C)oc2ccc(N(C(=O)Oc3ccccc3)S(=O)(=O)c3ccc(C(C)(C)C)cc3)cc12	n	n	n	n	6.6µM	n
CCOc1ccc(-c2nonc2NC(=O)c2oc3ccc(Br)cc3c2C)cc1	n	u	13µM	n	u	n
COc1cc(C)c(Sc2cnc(NC(=O)c3ccc(CNC(C)C(C)C)cc3)s2)cc1C(=O)N1CCN(C(C)=O)CC1 (stereo unspecified)	x	x	x	x	x	n
CCCCN(C)C(=O)CSc1c2c(nc3ccc(Cl)cc13)CCCC2	18µM	n	n	n	u	n
O=C(CC1(O)C(=O)N(CCc2ccccc2)c2ccc(Br)cc21)c1ccccc1O (stereo unspecified)	18µM	u	n	u	u	n
O=S(=O)(NCC(c1cccs1)S(=O)(=O)c1ccccc1)c1ccc(F)cc1 (stereo unspecified)	n	n	n	20µM	u	n
Cc1cc(NC(=O)c2ccco2)cc(-c2nc3cc(Cl)ccc3o2)c1O	11.7µM	u	u	n	u	n
Cn1c(=O)c2c(nc(NCc3ccccc3)n2Cc2ccccc2Cl)n(C)c1=O	n	n	n	u	n	n
CC1=C(C(=O)Nc2ccc(Cl)cc2)C(c2ccccc2)n2ncc(C(=O)Nc3ccccc3)c2N1 (stereo unspecified)	u	n	n	u	u	u
COc1cc(OC)c(N(C)C(=O)CSc2c3c(nc4ccc(Cl)cc24)CCCC3)cc1Cl	n	20µM	n	n	u	n
CCS(=O)(=O)c1ncc(Cl)c(C(=O)N(Cc2ccccc2)Cc2ccco2)n1	3.3µM	u	u	3.5µM	3.2µM	n
Cc1nn2cc(-c3ccc(OC(C)C)cc3)nc2s1	n	12.6µM	15.8µM	n	u	n
CCn1c(C(=O)N(C2CC2)C2CC2)cc2c3c(ncn3C)c(Nc3cc(C)n(C)n3)nc21	x	x	x	x	x	n
CCC1CCc2nc3sc(C(=O)Nc4ccc(C)cc4)c(N)c3cc2C1 (stereo unspecified)	18µM	n	n	n	n	n
CCOC(=O)COc1ccc(F)cc1C(=O)c1ccn2nc(-c3ccc(C)cc3)cc2n1	n	x	x	u	n	n
CCOc1ccc(N/C=C/C(=O)c2ccccc2)c([N+](=O)[O-])c1	x	x	6.3µM	x	x	x
COc1ccc(N(CC(=O)N2CCN(c3cccc(Cl)c3)CC2)S(=O)(=O)c2c(C)noc2C)cc1	n	10µM	n	n	n	n
Cc1ccc2nc(/C(C#N)=C/c3cccc(Br)c3)[nH]c2c1	18.5µM	n	n	u	u	n
COc1ccc(N2Cc3cccc(C(=O)Nc4ccc(C(C)C)cc4)c3C2=O)cc1	n	3.98µM	u	u	u	n
COc1ccc(OC)c(S(=O)(=O)NCC(c2cccs2)S(=O)(=O)c2ccc(F)cc2)c1 (stereo unspecified)	u	n	n	u	u	n
SMILES	pS6 MEF inh	p53null 39C tox	p53null 32C kill	S16 viability	PMP22 txn	OvCa metastasis
NC(=O)c1cnc(-c2ccc(C3(N)CCC3)cc2)c(-c2ccccc2)c1	x	x	x	x	x	n
CCOc1ccccc1Nc1nc(-c2cccc(Cl)c2)c2c(n1)-c1ccccc1OC2	2.9µM	13µM	u	n	n	n
Clc1cccc(-n2ncc3c(N4CCCCC4)ncnc32)c1	n	12.6µM	3.16µM	n	n	n
CC(O)=C(C#N)C(=O)Nc1ccc(C(F)(F)F)cc1	x	x	x	x	x	n
Cc1c(-c2ccc(O)cc2)n(Cc2ccc(OCCN3CCCCCC3)cc2)c2ccc(O)cc12	x	x	x	x	x	n
CNCc1ccc(-c2[nH]c3cc(F)cc4c3c2CCNC4=O)cc1	x	x	x	x	x	n
Cc1ccc(-n2nc3c(N4CCC(C(=O)NCCc5ccccc5)CC4)nnc(C)c3c2C)cc1	n	n	n	28.2µM	u	n
O=C(CCN1CCN(C(=O)OCc2cc(Cl)cc(Cl)c2)CC1)c1ccc2[nH]c(=O)oc2c1	x	x	x	x	x	n
Cc1cccc(-n2cnc3cc(C(=O)NC4CCCCCC4)ccc32)c1	9.3µM	n	n	u	u	n
CCCCCCCCCCCCCCCC(=O)O[C@H]1[C@@H](O)[C@@H](O)[C@@H]([C@H](NC(=O)[C@@H]2C[C@@H](CCC)CN2C)[C@H](C)Cl)O[C@@H]1SC	x	x	x	x	x	n
CCOC(=O)c1ccc(N2C(=O)c3n[nH]c(-c4ccco4)c3C2c2ccc(C)cc2)cc1 (stereo unspecified)	u	u	n	n	u	u
Cc1ccc(Nc2c(-c3c[nH]c4ccccc34)nc3ccccn23)cc1	u	14µM	n	n	u	n
Cc1ccc(CSc2nc3cccnc3n2Cc2ccc(C(=O)NCCc3cccs3)cc2)cc1	n	3.98µM	4.47µM	n	u	n
CCOc1ccccc1NS(=O)(=O)c1ccc2oc(=O)c3ncn(C)c3c2c1	n	20µM	n	x	x	u
Cn1c(C(=O)NCCc2ccccc2)cc2sc(Cl)cc21	n	7.9µM	11µM	n	n	n
COC(=O)c1c(-c2ccc(Cl)cc2)noc1N1CCN(c2ccccc2F)CC1	n	n	n	n	n	n
NS(=O)(=O)OC[C@@H]1C[C@@H](n2ccc3c(N[C@H]4CCc5ccccc54)ncnc32)C[C@H]1O	x	x	x	x	x	n
O=C1CC(c2ccccc2)Cc2[nH]c(=O)c(-c3nc(-c4ccc(Cl)cc4)cs3)cc21 (stereo unspecified)	5.85µM	n	n	u	0.751µM	n
Cc1ccc(N(C)C(CNS(=O)(=O)c2ccccc2)c2ccccc2)cc1 (stereo unspecified)	n	14µM	n	n	u	n
O=C(Nc1ccc2c(c1)CCC2)c1ccc(F)cc1	x	n	10µM	x	x	x
CCC(=O)NCCc1nc2cc(NC(=O)c3cccc(Br)c3)ccc2n1C	n	10µM	13µM	n	n	n
Cn1cc(CNCC2CCN(c3ncc(C(=O)NO)cn3)CC2)c2ccccc21	x	x	x	x	x	n

Screening data as filed in PubChem BioAssay.
